{"source": "PubChem BioAssay AID1523", "about": "(The Scripps Research Institute Molecular Screening Center, 2009)", "target": "Sphingosine 1-phosphate receptor 4 (Homo sapiens) (UniProt O95977)", "sequence (O95977 whole entry, looked up)": "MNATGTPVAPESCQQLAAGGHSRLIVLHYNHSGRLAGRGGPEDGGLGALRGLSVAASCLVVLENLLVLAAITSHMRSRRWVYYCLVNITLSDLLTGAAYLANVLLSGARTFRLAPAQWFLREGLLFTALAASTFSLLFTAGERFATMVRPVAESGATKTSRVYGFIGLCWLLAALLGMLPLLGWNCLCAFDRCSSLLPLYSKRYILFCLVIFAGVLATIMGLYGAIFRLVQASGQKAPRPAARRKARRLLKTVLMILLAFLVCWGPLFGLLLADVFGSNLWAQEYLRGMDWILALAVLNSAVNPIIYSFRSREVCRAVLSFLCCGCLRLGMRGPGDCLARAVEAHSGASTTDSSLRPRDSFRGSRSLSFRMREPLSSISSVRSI", "assay": "S1P4 receptor agonists, retest, confirmation, cell-based, high throughput (AID 1523);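 also: 0% = vehicle and 100% = full reference agonist response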", "settings": "S1P4 agonist cell-based reporter assay; at 4.98 µM; stronger effect = higher value", "note": "The list shows a part of the results. Values without a mark were called inactive. Rule as the data show it: active = activation above about 12%; inactive = the rest."}
{"molecule": "CC(C)N(CC#CCC1(O)c2ccccc2-c2ccccc21)C(C)C", "values": [{"measurement": "activation", "result": -2.04, "unit": "%"}]}
